# IL-1B inflam inh: qHTS for Inhibitors of Inflammasome Signaling: IL-1-beta AlphaLISA Primary Screen | THP-1 LPS/ATP IL-1B secretion, AlphaLISA, 16 h; active compounds read low | activity change, % at 57.5 µM | 4.7% of 360,000 active | AID 743279, 2014; in the data active means activity change below about -50%; inconclusive means mostly about -30% to -49%; further: on the % scale 0 is the no-effect control and ±100 the full control effect
#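 Secreted IL-1B measured by AlphaLISA bead assay after 16 h compound exposure of THP-1 cells; compounds (final up to 57.5 uM) added 1 h before LPS (250 ng/mL) and ATP (1.25 mM) stimulation; lower signal means less secretion.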
# SW480 rerep: A quantitative high throughput screen for small molecules that induce DNA re-replication in SW480 colon adenocarcinoma cells; SW480 DNA re-replication, Hoechst DNA content imaging, 48 h; Potency, µM (doses to about 46.1 µM), without a hit: at the top dose re-replication activation, actives largely listed as activators; 1.8% of 340,000 active; AID 624297, 2012; further: potency means the concentration at half of the fitted maximal effect; % of control where 0% means no effect; nearly all actives have a fitted effect of over 55% in size
#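 Compounds, transferred as 23 nL by pin tool, were incubated with cells for 48 hr; DNA content per nucleus was then quantified by Hoechst staining and fluorescence plate imaging.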
# TDP1 cell noCPT: qHTS for Inhibitors of human tyrosyl-DNA phosphodiesterase 1 (TDP1): qHTS in cells in absence of CPT | DT40 Tdp1-/- hTDP1 cells, no CPT, ATP luminescence, 48 h | Potency, µM (doses to about 46.2 µM), for the others: at the top dose activity change, negative = growth inhibition, most hits filed as inhibitors | 15% of 420,000 active | AID 686978, 2013; further: potency means the concentration at half of the fitted maximal effect; on the % scale 0 is the no-effect control and ±100 the full control effect; nearly all actives have a fitted effect of over 55% in size
#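 Stably hTDP1-transfected Tdp1-null chicken DT40 cells were treated with library compounds minus camptothecin and grown for at least 48 hr at 37 °C, after which cellular ATP was quantified by luminescence.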
# MCF10A rerep: A quantitative high throughput screen for small molecules that induce DNA re-replication in MCF 10a normal breast cells | MCF 10A DNA re-replication, Hoechst nuclear intensity, 48 h | Potency, µM (highest dose often 46.1 µM), inactives show at the highest dose activity, positive = re-replication, usual class: activators | 2.9% of 350,000 active | AID 624296, 2012; further: potency means the concentration at half of the fitted maximal effect; % of control where 0% means no effect; nearly all actives have a fitted effect of over 50% in size
# DT40 TDP1 CPT: qHTS for Inhibitors of human tyrosyl-DNA phosphodiesterase 1 (TDP1): qHTS in cells in presence of CPT; chicken DT40 Tdp1-/-;hTDP1 cells + 20 nM CPT, ATP luminescence, 48 h; Potency, µM (top dose mostly 46.2 µM), inactives show at the highest dose activity change, negative = growth inhibition, actives largely listed as inhibitors; 12% of 420,000 active; AID 686979, 2013; further: potency means the concentration at half of the fitted maximal effect; on the % scale 0 is the no-effect control and ±100 the full control effect; nearly all actives have a fitted effect of over 55% in size
#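 Chicken DT40 Tdp1-/- cells complemented with human TDP1, 400 cells/well, exposed to compounds plus 20 nM camptothecin for at least 48 h at 37 C; viability read as ATP content by CellTiter-Glo luminescence.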
# BCR signal inh: qHTS Assay to Find Inhibitors of Chronic Active B-Cell Receptor Signaling; ABC-DLBCL IkBa-CBG/CBR reporter, luminescence ratio, 4 h; Potency, µM (series often up to 46.1 µM), without a hit: top-dose activity change, negative = inhibition, actives largely listed as inhibitors; 0.05% of 340,000 active; active means well fitted inhibition curve with a large enough effect in the signal ratio, with a control signal flat, not every such curve was filed as active; inconclusive means small, poorly fitted or top-dose-only effect, or effect the other way, or a change in a side signal; the % refers to the signal ratio;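 further: potency means the concentration at half of the fitted maximal effect; plate controls were basal doxycycline-induced cells for no effect and cells given 10 µM MG132 for full effect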
#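 Cell line TMD8 (human ABC DLBCL), stably expressing tet-inducible CBG68-IkBa fusion and CBR; IMDM/0.5% FBS; cpd up to 46 uM; dox induction, 4 h, 37C/5% CO2; dual luminescence; green/red ratio; MG132 control.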
# * marks the source's active call; other numbers are inactive results; ? = inconclusive; · = no result given. Shown are actives, neighbours in structure and some others; about 19% of the full set was active somewhere. Unless noted, the call rests on the fitted dose curve; in most records, active means well fitted curve in the direction sought with a large enough effect; inconclusive means small, poorly fitted or top-dose-only effect, or another doubt; inactive means no such curve, though single readings can be large; an effect the other way counts as inactive or inconclusive.
SMILES,IL-1B inflam inh,SW480 rerep,TDP1 cell noCPT,MCF10A rerep,DT40 TDP1 CPT,BCR signal inh
O=C(NCc1nnnn1-c1ccc(F)c(F)c1)C(=O)c1c[nH]c2ccccc12,0,-4%,-24%,6%,-12%,?
Cc1n[nH]c(C)c1C(=O)CC1(O)C(=O)N(Cc2ccccc2)c2ccc(Br)cc21 (centres undefined),11,17%,?,27%,?,-27%
CC(=O)Nc1ccc(Nc2ccc(S(=O)(=O)C(F)(F)F)cc2[N+](=O)[O-])cc1,-60*,5%,21µM*,7%,?,5%
Cc1csc(NC(=O)c2cccc(S(=O)(=O)N3CCCCC3)c2)n1,41,-3%,?,7%,-26%,?
CC1=C(C(=O)NC2CCCc3c2cnn3-c2ccc(F)cc2F)OCCO1 (centres undefined),8,7%,4.1µM*,1%,21µM*,1%
NC(=O)c1ccc(NC(=O)COC(=O)c2c3c(nc4ccccc24)/C(=C\c2cccs2)CCC3)cc1,-5,21µM*,21µM*,23µM*,?,7%
Cn1c(=O)cc(SCC(=O)Nc2cccc(C#N)c2)c2ccc(Cl)cc21,·,·,-22%,·,-17%,·
Cc1ccc(C(=O)NCC(=O)OCc2cc(=O)n3ccsc3n2)cc1,·,·,-3%,·,4%,·
CC(/C=C1\SC(=S)N(NC(=O)c2ccncc2)C1=O)=C\c1ccccc1,-79*,6%,3%,0%,-1%,-5%
CCN(CC)CCNCC(O)(c1ccc(Cl)cc1)c1ccc(Cl)cc1,-87*,?,16µM*,7%,?,?
COc1cc([N+](=O)[O-])cc(/C=N/NC(=O)c2ccc(C)nc2)c1O,0,·,2.9µM*,15µM*,5.2µM*,?
CCc1ccccc1NC(=O)Nc1cc(C(=O)NCc2cccc(F)c2)ccc1N1CCCC1,·,·,2.6µM*,·,3.3µM*,·
O=C(CN1C(=O)CCC1=O)c1ccc(-c2ccccc2)cc1,3,-39%,-25%,-7%,-10%,?
O=C1c2ccccc2CN1Cc1ccccc1,-9,16%,-7%,-3%,-2%,2%
N#Cc1c(-c2ccccc2)cc2nc3ccccc3n2c1N,-5,5%,-16%,12µM*,-15%,?
Cc1ccc(CNC(=O)C(=O)NCC(c2cccs2)S(=O)(=O)c2cccs2)cc1 (centres undefined),·,·,-11%,·,?,?
O=C(c1cc([N+](=O)[O-])cc([N+](=O)[O-])c1)N(Cc1nnc(-c2ccccc2Cl)o1)C1CC1,26,?,18µM*,?,?,-9%
COc1ccc(CNC(=O)c2cc(-c3cccc(Cl)c3)on2)cc1,·,·,-29%,·,?,·
Cc1ccccc1C(=O)N(Cc1ccc(N(C)C)cc1)Cc1ccco1,·,·,18µM*,·,?,·
COc1ccc(/C=N/Nc2nnc(C)n2N)cc1OC(C)=O,20,?,18µM*,?,8.2µM*,?
CN(C(=O)c1nn(C)c2c1CS(=O)(=O)c1ccccc1-2)c1cccc(Cl)c1,1,1%,?,0%,-11%,-7%
Nc1nc(Cl)cc(N2CCC(c3cc(-c4ccc(Cl)cc4Cl)n[nH]3)CC2)n1,-11,?,4.1µM*,?,4.1µM*,8%
Cc1ccc(S(=O)(=O)N(CC(=O)N=Nc2c(O)[nH]c3ccccc23)c2ccc(C)c(C)c2)cc1,?,?,21µM*,?,18µM*,?
O=C(NCCc1ccccc1)c1ccc(CSc2nc3cccnc3n2Cc2ccccc2F)cc1,·,·,9.2µM*,·,?,·
O=c1oc2ccccc2c(O)c1/C=C1\C=Nc2ccccc21,-108*,?,7.3µM*,?,8.2µM*,?
SMILES,IL-1B inflam inh,SW480 rerep,TDP1 cell noCPT,MCF10A rerep,DT40 TDP1 CPT,BCR signal inh
CCCCN(C(=O)c1c(CC)noc1C)c1c(N)n(CCC)c(=O)[nH]c1=O,-2,1%,5%,0%,7%,3%
Nc1nonc1-n1nnc(C(=O)N/N=C/c2ccc(OCc3cccc(Cl)c3)cc2)c1CN1CCCCC1,5,-2%,?,1%,?,8%
CCc1ccc(NCc2cccn2-c2nnc(N3CCCCCC3)s2)cc1,·,·,16µM*,·,21µM*,·
COc1ccc(C(c2c(O)cc(C)n(Cc3ccco3)c2=O)N2CCN(c3ccccc3)CC2)cc1 (centres undefined),·,·,-19%,·,-23%,·
CC1(C(=O)N/N=C/c2ccc([N+](=O)[O-])o2)CC1(Br)Br (centres undefined),-90*,4.6µM*,10µM*,?,13µM*,0%
CCOc1cc(NC(=S)NCC2CCCO2)c(OCC)cc1NC(=O)c1ccc(OC)cc1 (centres undefined),17,-7%,-9%,-3%,-3%,5%
O=[N+]([O-])c1ccc(Cl)cc1N/N=C/c1ccncc1,-12,-2%,4%,14%,-8%,1%
O=C(CSc1nnc(-c2cccnc2)s1)Nc1ccnc2ccccc12,-3,-9%,0.52µM*,1%,1.2µM*,-8%
Cc1cccc(-c2cc3nc(C)cc(NCCCn4ccnc4)n3n2)c1,-106*,-2%,23µM*,?,?,?
CC(C)NC(=O)c1cc(C2CCCCN2C(=O)c2cc(C(C)(C)C)nn2C)on1 (centres undefined),22,·,13µM*,·,?,·
Cc1noc(/C=C/c2ccco2)c1S(=O)(=O)N1CCC(C(=O)N2CCc3ccccc3C2)CC1,?,?,18µM*,18µM*,21µM*,?
Cc1n[nH]c(=O)nc1N/N=C/c1ccc(O)c([N+](=O)[O-])c1,0,·,?,?,-12%,-13%
Cc1ccc(C(C)(C)C)cc1S(=O)(=O)Nc1ncnc2sccc12,59,-3%,1%,-3%,-1%,9%
C=CCCC(=O)N1C[C@H]2CON(C)[C@H]2C[C@H]1c1ccc(Br)cc1,15,·,0%,·,12%,·

# Screening results as filed in PubChem BioAssay.
